# The campaign covered roughly 5,500 compounds. About 2,000 (36%) were called active. Another 18% or so got no clear call; they are omitted. This is one part of the list. Values without a mark were called inactive. No stated cut-off is given here; in the data, active means normalized growth mostly below about 0.91 (no sharp cut-off); inconclusive means no clear call, values can overlap the other calls; inactive means mostly above about 0.92.
# Assay: chemical genetic growth profiling, strain panel (AID 1159580);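 further: tested at 20 µM; growth read once vehicle control cultures reached saturation at 30 °C; 1 = growth at the plate median or of vehicle wells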
# Conditions: growth OD
compound,measurement,setting,value
CC(=O)[C@H]1CCC2C3CCC4=CC(=O)CC[C@]4(C)C3CC[C@@]21C (some centres not stated),normalized growth,"S. cerevisiae deletion strains, locus YJR075W, strain HOC1, stronger effect = lower value",0.949
same,normalized growth,"S. cerevisiae deletion strains, locus YKL009W, strain mrt4, stronger effect = lower value",0.914
same,normalized growth,"S. cerevisiae deletion strains, locus YKL068W, stronger effect = lower value",0.947
same,normalized growth,"S. cerevisiae deletion strains, locus YKL085W, strain MDH1 (second series), stronger effect = lower value",0.929 (active)
same,normalized growth,"S. cerevisiae deletion strains, locus YKL085W, strain MDH1, stronger effect = lower value",0.929 (active)
same,normalized growth,"S. cerevisiae deletion strains, locus YKL160W, strain elf1, stronger effect = lower value",0.913
same,normalized growth,"S. cerevisiae deletion strains, locus YKL190W, strain CNB1, stronger effect = lower value",0.978
same,normalized growth,"S. cerevisiae deletion strains, locus YKR001C, strain vps1, stronger effect = lower value",0.704 (active)
same,normalized growth,"S. cerevisiae deletion strains, locus YKR026C, strain gcn3, stronger effect = lower value",0.981
same,normalized growth,"S. cerevisiae deletion strains, locus YKR091W, strain srl3, stronger effect = lower value",0.977
same,normalized growth,"S. cerevisiae deletion strains, locus YLL001W, strain dnm1, stronger effect = lower value",0.989
same,normalized growth,"S. cerevisiae deletion strains, locus YLL026W, stronger effect = lower value",0.978
same,normalized growth,"S. cerevisiae deletion strains, locus YLL041C, strain sdh2, stronger effect = lower value",0.977
same,normalized growth,"S. cerevisiae deletion strains, locus YLR027C, strain aat2, stronger effect = lower value",0.95
same,normalized growth,"S. cerevisiae deletion strains, locus YLR039C, strain RIC1, stronger effect = lower value",0.447 (active)
same,normalized growth,"S. cerevisiae deletion strains, locus YLR058C, strain SHM2, stronger effect = lower value",0.974
same,normalized growth,"S. cerevisiae deletion strains, locus YLR102C, strain apc9, stronger effect = lower value",0.942
same,normalized growth,"S. cerevisiae deletion strains, locus YLR113W, strain HOG1, stronger effect = lower value",0.958
same,normalized growth,"S. cerevisiae deletion strains, locus YLR221C, strain rsa3, stronger effect = lower value",0.955
same,normalized growth,"S. cerevisiae deletion strains, locus YLR258W, strain gsy2, stronger effect = lower value",0.962
same,normalized growth,"S. cerevisiae deletion strains, locus YLR262C, strain YPT6 (second series), stronger effect = lower value",0.475 (active)
same,normalized growth,"S. cerevisiae deletion strains, locus YLR262C, strain YPT6, stronger effect = lower value",0.494 (active)
same,normalized growth,"S. cerevisiae deletion strains, locus YLR268W, strain sec22, stronger effect = lower value",0.718 (active)
same,normalized growth,"S. cerevisiae deletion strains, locus YLR320W, strain mms22, stronger effect = lower value",0.615 (active)
same,normalized growth,"S. cerevisiae deletion strains, locus YLR330W, strain CHS5, stronger effect = lower value",0.978
same,normalized growth,"S. cerevisiae deletion strains, locus YLR342W, strain FKS1 (second series), stronger effect = lower value",0.814
same,normalized growth,"S. cerevisiae deletion strains, locus YLR342W, strain FKS1, stronger effect = lower value",0.94
same,normalized growth,"S. cerevisiae deletion strains, locus YLR357W, strain rsc2, stronger effect = lower value",1.05
same,normalized growth,"S. cerevisiae deletion strains, locus YLR370C, strain arc18, stronger effect = lower value",0.957
same,normalized growth,"S. cerevisiae deletion strains, locus YLR371W, strain rom2, stronger effect = lower value",0.904 (active)
same,normalized growth,"S. cerevisiae deletion strains, locus YLR384C, strain iki3, stronger effect = lower value",0.968
same,normalized growth,"S. cerevisiae deletion strains, locus YLR418C, strain cdc73, stronger effect = lower value",0.441 (active)
same,normalized growth,"S. cerevisiae deletion strains, locus YML016C, strain PPZ1, stronger effect = lower value",0.963
same,normalized growth,"S. cerevisiae deletion strains, locus YML032C, strain rad52, stronger effect = lower value",0.76 (active)
same,normalized growth,"S. cerevisiae deletion strains, locus YML120C, strain ndi1, stronger effect = lower value",0.966
same,normalized growth,"S. cerevisiae deletion strains, locus YML124C, strain tub3, stronger effect = lower value",0.942
same,normalized growth,"S. cerevisiae deletion strains, locus YMR058W, strain fet3, stronger effect = lower value",0.923
same,normalized growth,"S. cerevisiae deletion strains, locus YMR078C, strain ctf18, stronger effect = lower value",0.724 (active)
same,normalized growth,"S. cerevisiae deletion strains, locus YMR125W, strain sto1, stronger effect = lower value",0.942
same,normalized growth,"S. cerevisiae deletion strains, locus YMR129W, stronger effect = lower value",0.976
same,normalized growth,"S. cerevisiae deletion strains, locus YMR205C, strain PFK2, stronger effect = lower value",0.813 (active)
same,normalized growth,"S. cerevisiae deletion strains, locus YMR223W, strain ubp8, stronger effect = lower value",0.782 (active)
same,normalized growth,"S. cerevisiae deletion strains, locus YMR231W, strain pep5, stronger effect = lower value",0.96
same,normalized growth,"S. cerevisiae deletion strains, locus YMR263W, strain SAP30, stronger effect = lower value",0.973
same,normalized growth,"S. cerevisiae deletion strains, locus YMR307W, strain GAS1, stronger effect = lower value",0.78
same,normalized growth,"S. cerevisiae deletion strains, locus YNL067W, strain RPL9B, stronger effect = lower value",0.952
same,normalized growth,"S. cerevisiae deletion strains, locus YNL071W, strain lat1, stronger effect = lower value",0.632 (active)
same,normalized growth,"S. cerevisiae deletion strains, locus YNL128W, strain TEP1, stronger effect = lower value",0.99
same,normalized growth,"S. cerevisiae deletion strains, locus YNL153C, strain GIM3, stronger effect = lower value",0.967
same,normalized growth,"S. cerevisiae deletion strains, locus YNL183C, strain NPR1, stronger effect = lower value",0.933
same,normalized growth,"S. cerevisiae deletion strains, locus YNL209W, strain ssb2, stronger effect = lower value",0.991
same,normalized growth,"S. cerevisiae deletion strains, locus YNL233W, strain BNI4, stronger effect = lower value",0.947
same,normalized growth,"S. cerevisiae deletion strains, locus YNL248C, strain rpa49, stronger effect = lower value",0.94
same,normalized growth,"S. cerevisiae deletion strains, locus YNL250W, strain rad50, stronger effect = lower value",0.917
same,normalized growth,"S. cerevisiae deletion strains, locus YNL271C, strain bni1, stronger effect = lower value",0.889 (active)
same,normalized growth,"S. cerevisiae deletion strains, locus YNL298W, strain CLA4, stronger effect = lower value",0.865 (active)
same,normalized growth,"S. cerevisiae deletion strains, locus YNL307C, strain MCK1, stronger effect = lower value",0.185 (active)
same,normalized growth,"S. cerevisiae deletion strains, locus YNL322C, strain KRE1 (second series), stronger effect = lower value",1
same,normalized growth,"S. cerevisiae deletion strains, locus YNL322C, strain KRE1, stronger effect = lower value",0.989
same,normalized growth,"S. cerevisiae deletion strains, locus YNR049C, strain mso1, stronger effect = lower value",0.975
same,normalized growth,"S. cerevisiae deletion strains, locus YNR052C, strain pop2, stronger effect = lower value",0.733 (active)
same,normalized growth,"S. cerevisiae deletion strains, locus YOL006C, strain TOP1, stronger effect = lower value",0.652
same,normalized growth,"S. cerevisiae deletion strains, locus YOL012C, strain htz1",0.798
same,normalized growth,"S. cerevisiae deletion strains, locus YOL147C, strain pex11, stronger effect = lower value",0.527 (active)
same,normalized growth,"S. cerevisiae deletion strains, locus YOR001W, strain rrp6, stronger effect = lower value",0.934
same,normalized growth,"S. cerevisiae deletion strains, locus YOR061W, strain CKA2, stronger effect = lower value",0.964
same,normalized growth,"S. cerevisiae deletion strains, locus YOR069W, strain VPS5, stronger effect = lower value",0.978
same,normalized growth,"S. cerevisiae deletion strains, locus YOR070C, strain gyp1, stronger effect = lower value",0.955
same,normalized growth,"S. cerevisiae deletion strains, locus YOR080W, strain dia2, stronger effect = lower value",0.993
same,normalized growth,"S. cerevisiae deletion strains, locus YOR083W, strain WHI5, stronger effect = lower value",0.941
same,normalized growth,"S. cerevisiae deletion strains, locus YOR106W, strain vam3, stronger effect = lower value",0.95
same,normalized growth,"S. cerevisiae deletion strains, locus YOR136W, strain idh2, stronger effect = lower value",0.943
same,normalized growth,"S. cerevisiae deletion strains, locus YOR144C, strain elg1, stronger effect = lower value",0.852 (active)
same,normalized growth,"S. cerevisiae deletion strains, locus YOR184W, strain ser1, stronger effect = lower value",0.284 (active)
same,normalized growth,"S. cerevisiae deletion strains, locus YOR231W, strain MKK1, stronger effect = lower value",0.937
same,normalized growth,"S. cerevisiae deletion strains, locus YOR265W, strain rbl2, stronger effect = lower value",0.967
same,normalized growth,"S. cerevisiae deletion strains, locus YOR270C, strain vph1, stronger effect = lower value",0.704 (active)
same,normalized growth,"S. cerevisiae deletion strains, locus YOR290C, strain snf2, stronger effect = lower value",0.926
same,normalized growth,"S. cerevisiae deletion strains, locus YOR316C, strain cot1, stronger effect = lower value",0.884 (active)
same,normalized growth,"S. cerevisiae deletion strains, locus YPL051W, strain arl3, stronger effect = lower value",0.903 (active)
same,normalized growth,"S. cerevisiae deletion strains, locus YPL055C, strain LGE1, stronger effect = lower value",0.929
same,normalized growth,"S. cerevisiae deletion strains, locus YPL078C, strain atp4, stronger effect = lower value",0.874 (active)
same,normalized growth,"S. cerevisiae deletion strains, locus YPL106C, strain sse1, stronger effect = lower value",1.05
same,normalized growth,"S. cerevisiae deletion strains, locus YPL240C, strain hsp82, stronger effect = lower value",0.964
same,normalized growth,"S. cerevisiae deletion strains, locus YPL241C, strain CIN2, stronger effect = lower value",0.977
same,normalized growth,"S. cerevisiae deletion strains, locus YPL256C, strain CLN2, stronger effect = lower value",0.981
same,normalized growth,"S. cerevisiae deletion strains, locus YPR119W, strain clb2, stronger effect = lower value",0.919 (active)
same,normalized growth,"S. cerevisiae deletion strains, locus YPR141C, strain kar3, stronger effect = lower value",0.937
same,normalized growth,"S. cerevisiae deletion strains, locus YPR163C, strain tif3, stronger effect = lower value",0.527 (active)
same,normalized growth,"S. cerevisiae deletion strains, locus YPR167C, strain met16, stronger effect = lower value",0.945
same,normalized growth,"S. cerevisiae deletion strains, strain wtn01, stronger effect = lower value",0.789 (active)
same,normalized growth,"S. cerevisiae strains, strain wild type, stronger effect = lower value",0.974

# — PubChem BioAssay AID1159580 (chemical genetic matrix, 2015)
